Screens deposited in PubChem BioAssay by several laboratories.
ROMK primary – modulates human ROMK potassium channel activity. B-score at 10 µM. AID 1918. Tet-inducible ROMK, thallium flux fluorescence; actives lie on both sides. P48048. actives 2% (n = 130,000);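 active = signal ratio slope over the read window, or its plate-corrected B-score, at least 3 SD from the plate mean, either direction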;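 also: B-score of the F/F0 ratio slope over 7 to 12 s after thallium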
WT yeast gro inh – growth inhibition of WT yeast, mitochondrial fusion screen; AID 1362; actives 2.1% (n = 190,000); mitochondrial fusion phenotypic screen, WT strain; inhibition, % at 10 µM; in the data active = inhibition above about 58%; tested in S. cerevisiae
Arbovirus anti – arbovirus infection inhibition; AID 1251; inhibition, % at 10 µM; arbovirus infection cell-based antiviral screen; actives 0.37% (n = 200,000); in the data active = inhibition above about 30%
PERK inhibitor – inhibitors of human PERK kinase. CHO PERK-DD fusion, SEAP luminescence translation reporter. inhibition, % at 5.6 µM. actives 0.17% (n = 220,000). AID 1416;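 active = inhibition above the mean inhibition of all tested compounds plus 3 SD, set separately per screening campaign, cut at about 2.9% in these data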;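 also: PERK kinase domain activated by AP20187 dimerizer at 100 nM; 0% = DMSO with dimerizer and 100% = rapamycin at 8.4 µM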
Starred values were filed as active, the others as inactive. In the library only some 3.3% were active in any assay of this set; here they are far more common.

For O=c1c2cn[nH]c2nc(SCc2c(F)cccc2F)n1-c1ccc(Cl)cc1 the results were ROMK primary -2.29, WT yeast gro inh 72.8*, Arbovirus anti -28.4 and PERK inhibitor 1.2.
`Cc1cc(C(=O)CN2C(=O)NC(c3ccccc3)(c3ccccc3)C2=O)c(C)n1Cc1ccccc1` gave WT yeast gro inh -9.4, Arbovirus anti 1.3 and PERK inhibitor 0.0.
COc1cccc2sc(NN)nc12 was read as ROMK primary 0.258, WT yeast gro inh 20.1, Arbovirus anti 36.5* and PERK inhibitor -0.6.
Screening CCC(C(=O)OC)n1c(-c2ccccc2)nc2ccccc2c1=O (centres undefined) returned ROMK primary 0.432, WT yeast gro inh 59.7*, Arbovirus anti -0.1 and PERK inhibitor 0.1.
`COC1(C)CC2C(CC1OC(=O)c1cc([N+](=O)[O-])cc([N+](=O)[O-])c1)C2(C)C` (centres undefined) gave ROMK primary -0.225, WT yeast gro inh 75.7*, Arbovirus anti 2.0 and PERK inhibitor 0.3.
Screening CCOC(=O)c1ccc(CNCc2ccccc2)cc1 returned ROMK primary -0.118, WT yeast gro inh -24.5, Arbovirus anti 4.5 and PERK inhibitor 0.6.
Screening CN(C)CCCN(Cc1ccccc1)C(=S)Nc1ccc(SC(F)F)cc1 returned ROMK primary -1.75, WT yeast gro inh 9.6, Arbovirus anti -25.5 and PERK inhibitor -0.4.
For CCc1cc2c(=O)c(-c3cscn3)coc2c(CN(C)C)c1O the results were ROMK primary 1.03, WT yeast gro inh 18.9, Arbovirus anti 38.5* and PERK inhibitor 0.2.
`Clc1ccc(OCc2nn3c(C4CCCCC4)nnc3s2)cc1` gave WT yeast gro inh 30.1, Arbovirus anti -17.9 and PERK inhibitor 0.0.
`Cc1c(Br)c([N+](=O)[O-])nn1CC(=O)Nc1ccc(C(C)C)cc1` gave WT yeast gro inh -6.9, Arbovirus anti 0.7 and PERK inhibitor 1.6.
`O=C(NNC(=S)NC(=O)C12CC3CC(CC(C3)C1)C2)c1ccncc1` gave WT yeast gro inh 79.7*, Arbovirus anti -31.7 and PERK inhibitor 0.2.
COc1ccc(C(=O)N2c3cc4c(cc3C(C)=CC2(C)C)OCO4)cc1 was read as WT yeast gro inh 59.9*, Arbovirus anti -7.0 and PERK inhibitor 0.3.
Screening CCCc1[nH]nc2c1C(c1cc(OC)cc(OC)c1)C(C#N)=C(N)O2 (centres undefined) returned ROMK primary -0.0191, WT yeast gro inh 11.8, Arbovirus anti -1.0 and PERK inhibitor 1.2.
FC(F)C(F)(F)C(F)(F)C(F)(F)c1cc(-c2ccccc2)n[nH]1 was read as WT yeast gro inh 69.7*, Arbovirus anti -28.4 and PERK inhibitor 1.4.
For O=C(COC(=O)CCOc1ccccc1)NCc1ccco1 the results were WT yeast gro inh 0.7, Arbovirus anti 0.0 and PERK inhibitor 1.5.
CCC1CCCCN1c1cc(C)nc2cc(-c3cccc(C)c3)nn12 (centres undefined) was read as WT yeast gro inh 88.8*, Arbovirus anti -18.1 and PERK inhibitor 0.0.
Cc1nnc(SCc2ccc([N+](=O)[O-])cc2)o1 was read as ROMK primary -0.259, WT yeast gro inh -4.8, Arbovirus anti -0.9 and PERK inhibitor 0.3.
COc1ccc(C2CC(c3ccc(Br)cc3)=NN2C(=O)c2cccnc2)cc1 (centres undefined) was read as ROMK primary -1.19, WT yeast gro inh 64.1*, Arbovirus anti -6.8 and PERK inhibitor -0.9.
Screening Cc1cc(C)c(C(N)=O)c(Nc2cccc3ccccc23)n1 returned WT yeast gro inh 62.4*, Arbovirus anti -18.1 and PERK inhibitor 0.8.
Cc1ccc(-c2cc(C(=O)N3CCCc4ccccc43)no2)cc1 was read as ROMK primary -0.476, WT yeast gro inh 64.4*, Arbovirus anti 6.6 and PERK inhibitor -0.9.
Screening Cc1cc(NS(=O)(=O)c2ccccc2)c(C)c(Cl)c1O returned WT yeast gro inh 13.3 and Arbovirus anti -14.4.
Screening Cc1cccc(C)c1NC(=O)C(NC(=O)CN1C(=O)c2ccccc2C1=O)c1ccccc1 (centres undefined) returned WT yeast gro inh 1.1, Arbovirus anti -4.4 and PERK inhibitor -0.3.
`C=CCN=C(C)C1=C(O)CCC1=O` gave ROMK primary 0.459, WT yeast gro inh 14.3, Arbovirus anti 6.1 and PERK inhibitor 2.9*.
`COc1ccc(Cc2nc(C(=O)Nc3ccc(Cl)cc3)cs2)cc1` gave ROMK primary -0.255, WT yeast gro inh 54.1, Arbovirus anti -0.1 and PERK inhibitor -0.4.
Screening COc1ccc(C(=O)/C=C/c2ccc(OC)c(CN3CCOCC3)c2)cc1 returned ROMK primary 1.01, WT yeast gro inh -8.7, Arbovirus anti -0.5 and PERK inhibitor 0.3.
Screening CN(C1=C(N2CCCCC2)C(=O)c2ccccc2C1=O)c1ccccc1 returned ROMK primary -0.813, WT yeast gro inh 76.2*, Arbovirus anti -14.4 and PERK inhibitor -0.2.
`CCN(C(=O)c1cc2c(C)nc3ccccc3c2o1)c1cc(Cl)ccc1OC` gave PERK inhibitor 0.6.
COC(=O)C1=C(Nc2ccc(C)cc2)C=C(C)C(C(=O)OC)C1c1ccc(OC)cc1 (centres undefined) was read as ROMK primary 1.16, WT yeast gro inh 70.3*, Arbovirus anti -17.8 and PERK inhibitor -0.9.
`O=[N+]([O-])c1ccc(C2NS(=O)(=O)N=C3CCCCCN32)cc1` (centres undefined) gave PERK inhibitor 3.6*.
CC(=O)Nc1ccc(N2C(=O)CSC2c2cccc([N+](=O)[O-])c2)cc1 (centres undefined) was read as ROMK primary -0.461, WT yeast gro inh 3.2, Arbovirus anti 9.8 and PERK inhibitor 1.4.
`N#Cc1ccc(C(=O)CSc2n[nH]c(=O)n2-c2cccnc2)cc1` gave PERK inhibitor 0.2.
For O=C1CSC(c2ccc(F)cc2)N1c1nc2ccccc2s1 (centres undefined) the results were ROMK primary -0.5, WT yeast gro inh 75.1*, Arbovirus anti 1.2 and PERK inhibitor 0.1.
For S=C(NCC1CCCO1)NC1CCCCC1 (centres undefined) the results were WT yeast gro inh -9.3, Arbovirus anti 12.8 and PERK inhibitor 0.8.
Screening CCOC(=O)c1cnc(-n2nc(C)cc2C)nc1NCCc1ccccc1 returned ROMK primary -1.16, WT yeast gro inh 74.1*, Arbovirus anti -41.5 and PERK inhibitor -1.2.
`COc1ccc(NC(=O)Cn2nnc(C(=O)Nc3ccccc3C)c2N)cc1` gave WT yeast gro inh -5.8, Arbovirus anti -2.5 and PERK inhibitor 0.6.
`COc1ccc(C(=O)/C=C/c2ccc(OC)c(Cn3nnc4ccccc43)c2)cc1` gave WT yeast gro inh 5.0, Arbovirus anti 36.9* and PERK inhibitor -0.1.
For CN(C)/C=C1\C(=O)N(c2ccc(Cl)cc2)CS1(=O)=O the results were WT yeast gro inh -23.8, Arbovirus anti 2.7 and PERK inhibitor 0.4.
